Here are results for 7 molecules from PubChem BioAssay (NCI).

This is part of a sample that, as a whole, favours compounds with a hit. Of some 83,000 tested, about 20% had one in any assay.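 Cell lines were cultured in 96-well plates, exposed to a single compound concentration, and assessed for percent growth 48 hours later.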 A number with no mark means an inactive call. The source made the active and inactive calls. Rule for the calls: active = growth percent below 10; inactive = the rest.

Test systems include NCI-H23 lung; NCI-H226 lung; NCI-H322M lung; HOP-62 NSCLC; NCI-H460 lung; HOP-92 NSCLC; NCI-H522 lung; A549/ATCC NSCLC; 786-0 renal; COLO 205 colon; DU-145 prostate; K-562 leukemia; MALME-3M melanoma; MDA-MB-231 breast; SF-268 CNS; SF-295 CNS; SF-539 CNS; UACC-257 melanoma; M14 melanoma.
Assay in all cases: NCI-60 one-dose screen, 48 h (100 = growth as untreated, 0 = no growth, -100 = all killed)
Common to all, as to settings: 10 µM unless noted

Consider `COc1ccc(-c2nc(N/N=C/c3cccc(Br)c3)nc(N3CCOCC3)c2C#N)cc1`, for which the growth in the assay on NCI-H23 lung is 103%; with NCI-H226 lung it was 75.8%; with NCI-H322M lung it was 88.5%; in the assay on HOP-62 NSCLC, 79.1%; in the assay with NCI-H460 lung it was 31.8%; in the assay on HOP-92 NSCLC, 82%. For the same molecule, the growth with NCI-H522 lung is 70.6%; with A549/ATCC NSCLC it was 62.2%; in the assay on 786-0 renal it was 35.6%; with COLO 205 colon it was 40.8%; in the assay with DU-145 prostate, 49.8%; in the assay with K-562 leukemia, 3.14% (active). Moreover, the growth in the assay with MALME-3M melanoma was 7.31% (active); in the assay with MDA-MB-231 breast, 72.2%; in the assay with SF-268 CNS it was 81.4%; in the assay with SF-295 CNS, 54.2%; in the assay on SF-539 CNS it was 55.9%; in the assay with UACC-257 melanoma it was -17.9% (active). In addition, the growth in the assay with M14 melanoma was 24.8%.
On to `Cc1c2c(cc[n+]1Cc1ccccc1)c1ccc(OCC3CCCCC3)cc1n2CC1CCCCC1`, for which the growth was -76.7% (active) in the assay with NCI-H23 lung; -89.1% (active) with NCI-H226 lung; -83.2% (active) with NCI-H322M lung; -95% (active) in the assay on HOP-62 NSCLC; -93.4% (active) in the assay on NCI-H460 lung; -85.6% (active) with HOP-92 NSCLC. Moreover, the growth with NCI-H522 lung was -84.5% (active); with A549/ATCC NSCLC, -93.1% (active); in the assay on 786-0 renal, -91.3% (active); with COLO 205 colon it was -95.2% (active); with DU-145 prostate, -100% (active); in the assay with K-562 leukemia, -45.9% (active). Also, the growth was -70.3% (active) in the assay on MALME-3M melanoma; -92% (active) with MDA-MB-231 breast; -98.7% (active) in the assay with SF-268 CNS; -92.8% (active) in the assay with SF-295 CNS; -85.2% (active) in the assay on SF-539 CNS; -92.4% (active) with UACC-257 melanoma. For the same molecule, in the assay with M14 melanoma, the growth is -84.6% (active).
With `O=C(N/N=C/c1ccncc1)c1ccccc1Nc1cccc(C(F)(F)F)c1`, the growth is 95.5% with NCI-H23 lung; 66.3% in the assay on NCI-H226 lung; 88.5% in the assay on NCI-H322M lung; 97.6% with HOP-62 NSCLC; 103% with NCI-H460 lung; 47.3% in the assay on HOP-92 NSCLC. Besides, the growth with NCI-H522 lung was 82%; with A549/ATCC NSCLC, 55.6%; in the assay with 786-0 renal, 86.7%; in the assay with COLO 205 colon, 107%; in the assay with DU-145 prostate, 69.2%; in the assay with K-562 leukemia it was 77.7%. Moreover, the growth with MALME-3M melanoma is 92.8%; with MDA-MB-231 breast, 79.8%; with SF-268 CNS it was 69.5%; in the assay with SF-295 CNS, 94.5%; in the assay with SF-539 CNS it was 112%; in the assay on UACC-257 melanoma, 62.9%. Moreover, the growth with M14 melanoma was 87.4%.
In the case of `CCCCCCCCCCCCCCCCCCOc1ccccc1N`, the growth in the assay on NCI-H23 lung is 87.8%; in the assay on NCI-H226 lung, 97.6%; in the assay with NCI-H322M lung, 81.7%; in the assay with HOP-62 NSCLC it was 90.9%; in the assay with NCI-H460 lung, 47.6%; in the assay with HOP-92 NSCLC, 78.7%. Also, the growth was 3.78% (active) in the assay with NCI-H522 lung; 25.5% in the assay on A549/ATCC NSCLC; 25% in the assay on 786-0 renal; 46.3% in the assay on COLO 205 colon; 62% in the assay with DU-145 prostate; 86.6% in the assay with K-562 leukemia. For the same molecule, the growth in the assay on MALME-3M melanoma was 102%; with MDA-MB-231 breast, 24.7%; in the assay on SF-268 CNS, 56.6%; with SF-295 CNS it was 54.3%; in the assay on SF-539 CNS it was 20.5%; in the assay with UACC-257 melanoma it was 55.4%. Besides, the growth in the assay on M14 melanoma was 72.9%.
For the molecule `CCN(CC)CCCC(Nc1c2ccc(Cl)cc2nc2ccc(OC)cc12)c1ccc(Cl)cc1` (stereo not drawn), the growth was 62.1% in the assay on NCI-H23 lung; 37% with NCI-H226 lung; -17.1% (active) in the assay on NCI-H322M lung; 25.4% with HOP-62 NSCLC; -69.2% (active) with NCI-H460 lung; 7.29% (active) in the assay with HOP-92 NSCLC. Also, the growth in the assay on NCI-H522 lung was -68.7% (active); in the assay with A549/ATCC NSCLC, -42.5% (active); in the assay with 786-0 renal it was -84% (active); in the assay with COLO 205 colon it was -73.8% (active); in the assay on DU-145 prostate it was 23.8%; in the assay with K-562 leukemia, -58.2% (active). The growth with MALME-3M melanoma was -82.3% (active); with MDA-MB-231 breast, -59.1% (active); with SF-268 CNS, 14.2%; with SF-295 CNS, -85.7% (active); in the assay with SF-539 CNS, -90.9% (active); in the assay with UACC-257 melanoma, -86.7% (active). Besides, in the assay on M14 melanoma, the growth is -89% (active).
Regarding `O=C(O)CNC(=O)CN1C(=O)c2ccccc2C1=O`, the growth in the assay on NCI-H23 lung is 102%; with NCI-H226 lung, 89.1%; in the assay on NCI-H322M lung it was 104%; in the assay with HOP-62 NSCLC, 88.3%; in the assay on NCI-H460 lung, 103%; with HOP-92 NSCLC it was 97.4%. Besides, the growth was 100% with NCI-H522 lung; 81.6% in the assay on A549/ATCC NSCLC; 98.4% with 786-0 renal; 104% with COLO 205 colon; 120% in the assay on DU-145 prostate; 85.8% with K-562 leukemia. The growth was 98.6% in the assay on MALME-3M melanoma; 114% with MDA-MB-231 breast; 106% in the assay on SF-268 CNS; 103% in the assay with SF-295 CNS; 107% with SF-539 CNS; 76.6% in the assay on UACC-257 melanoma. For the same molecule, the growth in the assay with M14 melanoma was 92.7%.
Consider `COc1ccccc1Nc1cc(O)c2c(=O)cc(-c3ccccc3)oc2c1`, for which the growth in the assay with NCI-H23 lung is 51.5%; with NCI-H226 lung, 76.8%; in the assay with NCI-H322M lung, 80.1%; in the assay on HOP-62 NSCLC, 35.6%; in the assay with NCI-H460 lung it was 11.4%; with HOP-92 NSCLC, 62.2%. Moreover, the growth in the assay on NCI-H522 lung is 7.64% (active); in the assay with A549/ATCC NSCLC it was 33.7%; in the assay with 786-0 renal it was 49.2%; with COLO 205 colon, 76.8%; with DU-145 prostate it was 45.6%; with K-562 leukemia, 11.6%. Further, the growth in the assay with MALME-3M melanoma is 44.1%; in the assay on MDA-MB-231 breast, 39.2%; in the assay on SF-268 CNS, 44.9%; in the assay on SF-295 CNS, 25.9%; in the assay on SF-539 CNS, 28.3%; in the assay with UACC-257 melanoma, 54%. Also, the growth in the assay with M14 melanoma is 20.8%.
